ELG1 genotoxic = genotoxicity induction in ELG1-luciferase HEK293T cells. HEK293T ELG1-luciferase reporter, luminescence, 16 h. AID 504466. hit rate 1.3% among 330,000. Potency, µM (doses to about 46 µM), hits mostly activators; further: nearly all actives have a fitted effect of over 60% in size
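Genotoxic stress is detected as increased luminescence from luciferase-tagged ELG1 in HEK293T cells, measured with ONE-Glo after a 16 hr treatment at 37 °C.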
SMN2 splice enh = enhancers of SMN2 splice variant expression; HEK293 SMN2-luciferase splicing reporter, luminescence, 30-36 h; Potency, µM (series often up to 46.1 µM), hits mostly activators; hit rate 2.8% among 210,000; AID 1458; further: nearly all actives have a fitted effect of over 55% in size
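qHTS luciferase splicing reporter: luminescence rises when SMN2 exon 7 is included in transfected HEK293 cells. Compound exposure lasted 30-36 h at 37C, with 4.5 mM final sodium butyrate as control, followed by a ONE-Glo read.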
Rab9 promoter act = activates the Rab9 promoter | hit rate 2.8% among 320,000 | Potency, µM (series often up to 9.22 µM), actives largely listed as activators | Huh7 Rab9 promoter-luciferase reporter, luminescence, 24 h | AID 485297; further: nearly all actives have a fitted effect of over 60% in size
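Measured in stably transfected Huh7 cells bearing a Rab9 promoter–luciferase construct: 24 h compound treatment at 37 °C, followed by luminescence detection.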
ELG1 repair inh = inhibitors of ELG1-dependent DNA repair in HEK293T cells; HEK293T ELG1-luciferase reporter, luminescence, 16 h; DNA damage induced by 5-fluorouridine; Potency, µM (doses to about 46.1 µM), usual class: inhibitors; hit rate 2.3% among 330,000; AID 504467; further: nearly all actives have a fitted effect of over 55% in size
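Luminescence from the luciferase reporter, measured 30 min after ONE-Glo reagent at room temperature, was the read-out. Beforehand, 2,000 cells per well were exposed for 16 hr at 37 °C to 5-fluorouridine together with compound or vehicle.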
FLuc modulator = counter-screen for miR-21 project: firefly luciferase inhibitors or activators | P08659 | purified FLuc, Km substrates, luminescence inhibition | Potency, µM (doses to about 57.5 µM), actives largely listed as inhibitors | hit rate 6.9% among 360,000 | AID 588342; further: nearly all actives have a fitted effect of over 55% in size
Target sequence (P08659 whole entry, looked up): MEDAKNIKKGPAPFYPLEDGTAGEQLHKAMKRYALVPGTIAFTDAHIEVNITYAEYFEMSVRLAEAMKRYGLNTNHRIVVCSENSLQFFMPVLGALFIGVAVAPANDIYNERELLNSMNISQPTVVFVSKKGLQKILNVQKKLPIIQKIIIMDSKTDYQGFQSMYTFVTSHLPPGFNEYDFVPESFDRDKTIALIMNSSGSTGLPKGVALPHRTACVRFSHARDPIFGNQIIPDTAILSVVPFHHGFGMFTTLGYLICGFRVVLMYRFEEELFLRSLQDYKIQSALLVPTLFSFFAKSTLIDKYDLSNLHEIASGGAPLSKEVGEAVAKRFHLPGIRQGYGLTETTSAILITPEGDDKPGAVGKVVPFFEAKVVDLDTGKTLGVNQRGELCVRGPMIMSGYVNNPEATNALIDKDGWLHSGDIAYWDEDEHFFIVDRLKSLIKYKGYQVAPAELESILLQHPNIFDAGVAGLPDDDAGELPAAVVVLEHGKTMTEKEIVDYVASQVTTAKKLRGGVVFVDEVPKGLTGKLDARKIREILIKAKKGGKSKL
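Biochemical qHTS of compounds, final roughly 60 µM downward over six points, against 10 nM purified firefly luciferase using Km concentrations of substrates (10 uM D-luciferin, 10 uM ATP) in Tris acetate pH 7.5 buffer; luminescence output.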
NPC1 promoter act = activators of NPC1 promoter | Potency, µM (top dose mostly 9.22 µM), most hits filed as activators | Huh7 NPC1 promoter luciferase reporter, 24 h | hit rate 2.4% among 320,000; further: nearly all actives have a fitted effect of over 60% in size
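Huh7 reporter cells (NPC1 promoter driving luciferase) are dosed with compound for 24 h at 37 °C, 5% CO2; luciferase detection reagent is then added and luminescence measured after 10 min at ambient temperature.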
Numbers stand for hits; - = inactive; ? = inconclusive; . = no result given; [ ] = another dose, or the depositor's remark. Hits are enriched below; roughly 9.2% of the tested compounds scored in any of these assays. The call rests on the fitted dose curve; in most records, active means well fitted curve in the direction sought with a large enough effect; inconclusive means small, poorly fitted or top-dose-only effect, or another doubt; inactive means no such curve, though single readings can be large; an effect the other way counts as inactive or inconclusive.

SMILES	ELG1 genotoxic	SMN2 splice enh	Rab9 promoter act	ELG1 repair inh	FLuc modulator	NPC1 promoter act
CCCOc1cccc(C(=O)Nc2ccc3c(c2)OCCO3)c1	2.31µM	.	?	?	0.953µM	3.16µM
Cc1cccc(/C(N)=N/OC(=O)Cc2cccc3ccccc23)c1	-	-	-	-	-	-
Cc1cc(S(=O)(=O)NCc2ccccc2)ccc1OCC(=O)NCC1CCCO1 (stereo unspecified)	-	-	-	-	-	-
COc1ccc(-c2cn(CCC(=O)O)c(-c3ccncc3)n2)cc1	-	.	-	-	?	-
O=C(N/N=C/c1ccc(O)cc1)c1cc(C2CC2)[nH]n1	-	.	-	-	-	-
Cc1ccc(S(=O)(=O)NC(=O)COc2ccc([N+](=O)[O-])cc2)cc1	-	.	-	-	-	-
COc1cccc(Cn2cccc(NC(=O)NCc3ccccc3)c2=O)c1	-	.	-	-	21µM	-
COc1cccc(OC)c1C(=O)NNC(=O)c1cccc(COc2ccc3c(c2)CCC3)c1	0.37µM	1.4µM	0.56µM	?	4.8µM	0.45µM
COc1cccc(-c2nc(C(=O)NCCCN3CCOCC3)cc3c2[nH]c2ccccc23)c1	-	.	-	?	-	-
O=C(NCc1ccccn1)Nc1ccccc1Cl	?	.	-	?	-	-
COc1ccc(N2C(=O)C3C(C2=O)C2C=CC3C23CC3)c(OC)c1 (stereo unspecified)	-	-	-	?	13µM	-
CN(C)S(=O)(=O)c1ccc(C(=O)Oc2ccccc2)cc1	-	?	-	-	-	-
CC(NS(=O)(=O)c1cccc(S(=O)(=O)c2ccccc2)c1)C(=O)O (stereo unspecified)	-	-	-	-	-	-
Cc1c(C(=O)Nc2ccc3c(c2)OCCO3)oc2ccc(Br)cc12	?	.	?	?	5.4µM	-
COc1ccc(C2=NN(C(=O)CSc3nc(=O)n4cccc(C)c4n3)C(c3ccc(C)cc3)C2)cc1 (stereo unspecified)	?	.	-	-	-	-
CCN(Cc1cc2ccc(C)cc2[nH]c1=O)C(=O)c1ccncc1	-	-	-	10µM	-	-
CN1CCN(C(=O)c2cnn3c(C(F)(F)F)cc(-c4ccc5c(c4)OCO5)nc23)CC1	?	.	-	5.8µM	-	-
O=C(Nc1ccc2c(c1)OCO2)c1ccccn1	?	.	1.4µM	?	9.5µM	1.8µM
Clc1ccc(-c2cn3c(n2)CCC3)cc1	4.11µM	-	?	?	12µM	2.24µM
Clc1ccc(-c2nnc(-c3cccc4ccccc34)o2)cc1Cl	-	-[9.22 µM]	?	?	-	-
Cc1ccc(C(=O)NC(=S)Nc2cc(-c3nc4ccccc4s3)ccc2C)cc1	?	-	-	?	9.5µM	-
O=C(C[n+]1cc(-c2ccccc2)n2c1CCCCC2)c1ccc(Cl)cc1	-	-	-	-	-	-
COc1ccc(/C=C(\NC(=O)c2ccccc2)C(=O)NC2CCS(=O)(=O)C2)cc1 (stereo unspecified)	-	.	-	-	-	-
O=C(CCc1nc(-c2ccccc2F)no1)Nc1cccnc1	-	.	-	-	-	-
Cc1ccc(SCC(=O)NC2CCS(=O)(=O)C2)cc1C (stereo unspecified)	-	.	-	-	-	-
SMILES	ELG1 genotoxic	SMN2 splice enh	Rab9 promoter act	ELG1 repair inh	FLuc modulator	NPC1 promoter act
CC1CCc2onc(C(=O)N3CCN(c4ccc(Cl)cc4)CC3)c2C1 (stereo unspecified)	.	.	.	.	-	.
COC(=O)c1ccccc1NC(=O)c1ccc(COc2ccc3c(c2)CCC3)cc1	-	-	-	?	?	-
Cc1cc2nc(C3CCN(C(=S)NCC(C)C)CC3)[nH]c2cc1C	-	-	-	-	17µM	-
Cc1cc(C)n(CCC(=O)Nc2cccc(F)c2)n1	-	-	-	-	-	-
Cc1cccc(N=Nc2c(O)[nH]c3ccc(Br)cc23)c1	?	.	-	?	15.1µM	?
O=C(CSc1ccc2ccccc2c1)Nc1nc2ccccc2[nH]1	-	.	-	-	-	-
Cc1ccc(C)c(NC(=O)Cn2c(=O)n(CC3CCCO3)c(=O)c3ccccc32)c1 (stereo unspecified)	.	-	.	.	-	.
CC(=O)c1ccc(-c2ccc(/C=C(/Sc3n[nH]c(C)n3)C(=O)O)o2)cc1	-	.	-	-	6µM	-
COc1ccc(-c2noc(CN(C(=O)C(C)(C)C)C(C)C)n2)cc1	14.6µM	-	-	?	?	-
COc1ccc(C(C#N)N2CCC(c3ccccc3)=N2)cc1 (stereo unspecified)	-	.	-	-	?	-
COc1ccc(-c2noc(CCC(=O)NC3CCCCC3)n2)cc1	-	.	-	-	-	-
O=[N+]([O-])c1cc(N=Nc2ccc3ccccc3c2)ccc1O	?	.	2µM	?	3.4µM	2.2µM
CC(C)(C)c1ccc(/C=N/OCC(=O)NCc2ccc(F)cc2)cc1	-	-	-	?	30.1µM	-
N=c1n(CC(=O)c2cccs2)c2ccccc2n1Cc1ccccc1	-	.	-	7.3µM	-	-
COc1ccc(CNc2cccc3[nH]c(C(F)(F)F)nc23)cc1OC	-	.	-	26µM	-	-
COc1ccc(-c2noc(N3CCC(C(=O)Nc4cccc(C)c4C)CC3)n2)cc1	.	.	.	.	-	.
CC(=O)COc1cccc2ccc(/C=C/c3ccc(Br)s3)nc12	-	.	?	-	19µM	?
Cc1[nH]c2ccc3ncccc3c2c1C	-	-	-	-	21.3µM	-
Cc1cccc(NC(=O)c2nc[nH]c2C(=O)NCCCNC(=O)c2[nH]cnc2C(=O)Nc2cccc(C)c2)c1	-	.	.	9.2µM	.	.
Cc1nc(NC(=O)c2ccco2)sc1-c1csc(Nc2ccc(Cl)cc2)n1	-	-	-	18µM	11µM	-
Cc1ccccc1OCCSc1nc2ccc(NC(=O)c3cccs3)cc2s1	.	.	.	.	-	.
Cc1cccc(OCC(=O)Nc2ccc(Cl)c(-c3nc4ncccc4o3)c2)c1C	.	-	.	.	-	.
Cc1cccc(-c2oc3ccccc3c2-c2ccc3c(c2)OCO3)c1	-	.	-	-	-	-
CCOC(=O)c1ccc(Nc2nnc(C)c3ccccc23)cc1	-	.	-	-	17µM	-
O=C(/C=C/c1ccc(O)cc1)c1ccccc1O	.	-	.	.	.	.
COc1ccc(NC(=O)CN2CCN(c3nc(-c4cccc(OC)c4)cs3)CC2)cc1	-	-	-	12µM	?	-
O=C(CSc1nc2ccccc2s1)Nc1cc(S(=O)(=O)N2CCOCC2)ccc1Cl	-	-	-	23µM	?	-
O=C(NCCN1CCOCC1)c1cc(-c2ccccc2)on1	18µM	-	-	?	-	-
